Drawing on PubChem BioAssay (Tox21), this text covers Potency for 21 compounds.

Inconclusive results are not listed. Entries that show only a call come without a potency. Calls of active or inactive are those of the source. Calls come from the whole dose curve; as a rule, active = well fitted cell-killing curve with a large enough effect in the repeat runs; inconclusive = weak or mixed curves, or effect the other way; inactive = flat fitted curve, though single readings scatter.
Potency is the fitted concentration of half-maximal effect.

A short description of this test: cAMP Responsive Elements (CRE) small molecule agonists, cell-based qHTS assay: qHTS cell viability counter screen (AID 2060914). Note: nearly all actives have a fitted effect of over 50% in size. The note with it: CRE-bla HEK293T viability, CellTiter-Glo luminescence, 5 h; series mostly up to 92.4 µM. In short, it runs like this: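 Cytotoxicity was measured as ATP luminescence (CellTiter-Glo, 30 min at room temperature) in the same wells as the CRE-bla FRET read-out. HEK293T CRE-bla cells had 3 h compound exposure at 37C/5% CO2.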
(In qHTS, concentration-response curves come from the screen itself.)
With `Nc1cnn([C@@H]2O[C@H](CO)[C@@H](O)[C@H]2O)c(=O)n1`, the Potency is 970 nM (active).
Under `CC[N+](C)(CC)CCOC(=O)C1c2ccccc2Oc2ccccc21` stands “inactive”.
As for `CCCCc1ccc2nc(NC(=O)OC)[nH]c2c1`, the entry is “inactive”; as for `O=Cc1ccc(C(=O)O)cc1`, “inactive”.
As for `O=C(O)c1ccccc1-n1cc(C(=O)O)c(=O)c2cc(Nc3c(F)cc(F)cc3Cl)c(Cl)cc21`, the entry is “inactive”; as for `O=C(O)c1cc(C(=O)O)c(C(=O)O)cc1C(=O)O`, “inactive”.
For the compound `O=C1CCCCCCCCCCCCCC1`, the Potency result was “inactive”.
In the case of `CCOC(=O)Oc1ccc(CCNC(=O)[C@H](CCSC)NC(C)=O)cc1OC(=O)OCC`, the Potency result is “inactive”.
As for `OC(CN1CCC(Cc2ccc(F)cc2)CC1)c1ccc(Cl)cc1` (stereo unspecified), the Potency entry is “inactive”.
Under `CO[Si](OC)(c1ccccc1)c1ccccc1` stands “inactive”; under `Cc1oc(-c2ccccc2)nc1CCOc1cccc2c1ccn2CCC(=O)O`, “inactive”; under `C=CCN1C[C@H](C(=O)N(CCCN(C)C)C(=O)NCC)C[C@@H]2c3cccc4[nH]cc(c34)C[C@H]21`, “inactive”.
As for `Cc1cc(CC(=O)O)n(C)c1C(=O)c1ccc(Cl)cc1`, the entry is “inactive”; as for `CCC(C)(CN(C)C)OC(=O)c1ccccc1` (stereo unspecified), “inactive”.
As for `c1cnc2cc3c(cc2n1)C1CNCC3C1`, the entry is “inactive”; as for `O=C(NOCC1CC1)c1ccc(F)c(F)c1Nc1ccc(I)cc1Cl`, “inactive”; as for `CCCCCCCC`, “inactive”.
Turning to `CCCCCCCCC(CO)CCCCCC` (stereo unspecified), the Potency result is “inactive”.
As for `Cc1cc(O)c2c(c1)C(=O)c1cc(O)cc(O)c1C2=O`, the entry is “inactive”.
As for `CCCCC(CC)COP(=O)(OCC(CC)CCCC)OCC(CC)CCCC` (stereo unspecified), the entry is “inactive”.
As for `CS(=O)(=O)O`, the entry is “inactive”.
